About 2,600 (0.79%) of roughly 330,000 compounds were called active. The sample as a whole holds a higher share of actives than the screen did. Unmarked numbers belong to inactive results.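 The calls were made as follows: active = mean ATP rescue above about 67%, or every replicate alone reaching that limit (limit read from the data, passing the limit was not always enough); inconclusive = no clear call, values can overlap the other calls; inactive = mean under the limit and some replicate under it.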
Assay: suppressors of statin myotoxicity in C2C12 myotubes, primary screen, cell-based, single point, plate reader (AID 602340);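 also: myotubes were challenged with 10 µM simvastatin during compound exposure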
Details: C2C12 myotubes + simvastatin, ATP luminescence, 48 h; at 7.49 µM; hits give high values; scaled: DMSO 0, geranylgeraniol control 100

In order of rising rescue of ATP level:
1. COc1ccc(S(=O)(=O)Nc2ccc3c(c2)C(=O)N([C@@H](C)CO)C[C@H](C)[C@H](CN(C)Cc2ccc4c(c2)OCO4)OCCCC[C@H](C)O3)cc1  -65.3%
2. CC1(C)Cc2c(C#N)c(SCc3nc4ccccc4[nH]3)nc(N3CCOCC3)c2CO1  -43.7%
3. CC=Cc1ccc2n(c1=O)C[C@H]1[C@H](CO)[C@@H](C(=O)NC3CCCC3)N(Cc3cccnc3)[C@@H]21 (mixture of isomers)  -41.8%
4. C[C@@H]1CN([C@H](C)CO)S(=O)(=O)c2ccc(C#C[C@@H](C)O)cc2O[C@H]1CN(C)CC1CC1  -38.8%
5. O=C(C[C@@H]1CC[C@@H]2[C@H](COC[C@H](O)CN2C(=O)Nc2cccc(Cl)c2)O1)NCCCN1CCOCC1  -20.2%
6. C=CCNC(=O)c1cc2nc(C3CC3)cc(C(F)F)n2n1  -17.9%
7. C[C@H](CO)N1C[C@H](C)[C@@H](CN(C)Cc2cccc(F)c2)Oc2cc(C#CC3CC3)ccc2S1(=O)=O  -17.1%
8. O=C(Nc1cc(C(F)(F)F)ccc1Cl)c1cc2nc3c(c(C(F)(F)F)n2n1)CCCC3  -15%
9. C[C@@H]1CN([C@@H](C)CO)C(=O)c2cc(C#CCN(C)C)cnc2O[C@H]1CN(C)S(=O)(=O)c1cn(C)cn1  -11.7%
10. CC=Cc1ccc2n(c1=O)C[C@@H]1[C@@H](CO)[C@H](C(=O)NCC(F)(F)F)N(CCc3ccccc3)[C@H]21 (mixture of isomers)  -10.8%
11. CCCNC(=O)Nc1ccc2c(c1)OC[C@@H](C)N(C(=O)c1ccccc1F)C[C@H](C)[C@@H](OC)CN(C)C2=O  -10.8%
12. O=C(c1cc(-c2ccc(F)cc2)on1)N1CCN(c2ccc(F)cc2)CC1  -7.85%
13. O=C(C[C@@H]1CC[C@@H]2[C@H](COC[C@@H](O)CN2S(=O)(=O)c2cccc(Cl)c2)O1)N1CCOCC1  -7.32%
14. O=C(NCc1ccco1)C1CCCN(S(=O)(=O)c2cnc[nH]2)C1 (stereo unspecified)  -4.96%
15. CO[C@@H]1CN(C)C(=O)c2ccc(NC(=O)c3cccc(Oc4ccccc4)c3)cc2OC[C@H](C)NC[C@@H]1C  -3.89%
16. COc1cc(OC)c(C(=O)N2CCCC2)cc1OC  -3.44%
17. CCCS(=O)(=O)N1CCCC(C(=O)NCc2ccco2)C1 (stereo unspecified)  -3.35%
18. CCC(=O)N[C@H]1CC[C@H](CCn2cc(-c3cccc(OC)c3)nn2)O[C@H]1CO  -2.48%
19. CCOCCn1c(C(C)C)nc2ccccc21  -2.16%
20. CCNC(=O)C[C@@H]1C=C[C@@H](NC(=O)C2CCOCC2)[C@@H](CO)O1  -1.82%
21. Cc1ccc2nc(N3CCN(C(=O)c4ccco4)CC3)sc2c1  0.517%
22. CC1(C)Cc2cccc(OCC(=O)Nc3nccs3)c2O1  0.639%
23. O=C(c1cc2cc(F)ccc2[nH]1)N1CCN(c2ccc(F)cc2)CC1  0.946%
24. CC1(C)Cc2cccc(OCC(=O)NCc3ccccc3)c2O1  1.33%
25. O=C(C[C@@H]1CC[C@@H]2[C@H](COC[C@H](O)CN2CC2CCOCC2)O1)NCC1CCCCC1  1.6%
26. Cc1ccc(O)c(CNc2nc3ccccc3[nH]2)c1  2.19%
27. C/C=C/c1ccc2c(c1)O[C@H](CN(C)C(=O)C1CCCCC1)[C@@H](C)CN([C@@H](C)CO)S2(=O)=O  2.75%
28. O=C(Nc1ccccc1)N1C[C@H]2[C@@H](c3ccccc31)[C@H](CO)N2Cc1ccc(F)cc1  3.11%
29. COc1cccc(S(=O)(=O)N[C@H]2C=C[C@H](CC(=O)NC3Cc4ccccc4C3)O[C@@H]2CO)c1  4.32%
30. O=C(Nc1ccccc1F)N[C@@H]1CC[C@H](CC(=O)N2CCCCC2)O[C@H]1CO  4.38%
31. CC(=O)N1[C@@H]2c3ccc(-c4ccccc4)c(=O)n3C[C@@H]2[C@@H](CO)[C@@H]1C(=O)NCc1ccccc1F  5.23%
32. OCc1ccc(OCCCOc2cccc3cccnc23)cc1  7.29%
33. CCCN(C)C[C@@H]1Oc2ncc(C#CC3CC3)cc2C(=O)N([C@H](C)CO)C[C@H]1C  8.64%
34. Fc1ccccc1COc1cccc2cccnc12  8.73%
35. COc1ccc2nc(N3C(=O)C(O)=C(C(=O)c4ccco4)C3c3ccco3)sc2c1 (stereo unspecified)  9.9%
36. CCCC#Cc1cnc2c(c1)C(=O)N([C@H](C)CO)C[C@@H](C)[C@@H](CN(C)C(=O)Nc1ccccc1OC)O2  11.6%
37. COCC(=O)Nc1ccc2c(c1)C(=O)N(C)[C@@H]1CC[C@H](CC(=O)NCC3CCCCC3)O[C@H]1CO2  13.3%
38. COCCOCCn1cnc2ccccc21  14.6%
39. COCC(=O)Nc1ccc2c(c1)OC[C@@H](C)N(C(=O)CC1CC1)C[C@@H](C)[C@@H](OC)CN(C)C2=O  15.1%
40. Cc1ccc(C(=O)N2CCCC2)c(F)c1F  16.3%
41. CO[C@@H]1CN(C)C(=O)c2ccc(NC(=O)NC(C)C)cc2OC[C@H](C)N(Cc2ccc(-c3ccccn3)cc2)C[C@H]1C  16.4%
42. CNC(=O)C[C@H]1CC[C@H]2[C@H](COc3ccc(NC(=O)Nc4ccc(F)cc4)cc3C(=O)N2C)O1  17.2%

With `CC1(C)Cc2cccc(OCC(N)=O)c2O1` the rescue of ATP level was 113% (active).
With `Clc1ccccc1SCc1nc2ccccc2[nH]1` the rescue of ATP level was 91.4% (active).
For `COc1ccc2nc(N3CCN(C(=O)c4ccc([N+](=O)[O-])o4)CC3)sc2c1`, the rescue of ATP level was 73.2% (active).
For `O=C(NCc1ccco1)C1CCCN(S(=O)(=O)c2ccccc2)C1` (stereo unspecified), the rescue of ATP level was 133% (active).
For `Cc1c(C(=O)N2CCN(c3ccc(F)cc3)CC2)oc2c1C(=O)CCC2`, the rescue of ATP level was 87.3% (active).
In the case of `O=C(Nc1ccc(Cl)cc1)c1cc2nc(C3CC3)cc(C(F)(F)F)n2n1`, the rescue of ATP level is reported as 98.2% (active).
In the case of `Cc1c(Br)cc(C(=O)N2CCCCCC2)c(C)c1C`, the rescue of ATP level is reported as 115% (active).
In the case of `O=C(Nc1ccccc1)Oc1cccc2cccnc12`, the rescue of ATP level is reported as 101% (active).
With `CCc1nc2ccccc2n(CCOCCOCCn2c(=O)c(CC)nc3ccccc32)c1=O` the rescue of ATP level was 114% (active).

Source: PubChem BioAssay AID602340 (Broad Institute, 2012)
